Only some compounds are listed: those with a hit (about 7.5% of all), similar ones and a draw of the others.
Rab9 promoter act = qHTS Assay for Rab9 Promoter Activators. actives 2.8% (n = 320,000). Potency, µM (highest dose often 9.22 µM), for the others: top-dose activation, negative = inhibition, actives largely listed as activators. Huh7 Rab9 promoter-luciferase reporter, luminescence, 24 h; note: % of control where 0% means no effect; nearly all actives have a fitted effect of over 60% in size
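Cells were plated at 1500 per well in reduced-serum medium with 10% FBS and left 2 h. Compound in DMSO was then added for 24 h at 37 °C. Reporter signal was read by luminescence after 10 min with luciferase detection reagent.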
KinaseGlo FLuc = Counterscreen for Luciferase (Kinase-Glo TM) Inhibition; Kinase-Glo luciferase, ATP luminescence, 8 min; actives 0.28% (n = 200,000); Luciferin 4-monooxygenase (Photuris pensylvanica), Q27757; Potency, µM (series often up to 38.3 µM), inactives show at the top dose activity change, negative = inhibition, actives largely listed as inhibitors; note: % is set by controls: 0 for no effect and ±100 for the full control effect; nearly all actives have a fitted effect of over 60% in size
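Inhibition of Kinase-Glo luciferase light generation was assessed at 10 uM ATP in pH 7.2 imidazole buffer, with luminescence measured after eight minutes at ambient temperature.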
FLuc modulator = qHTS profiling assay for firefly luciferase inhibitor/activator using purifed enzyme and Km concentrations of substrates (counterscreen for miR-21 project). purified FLuc, Km substrates, luminescence inhibition. actives 6.9% (n = 360,000). Luciferin 4-monooxygenase (Photinus pyralis), P08659. Potency, µM (doses to about 57.5 µM), without a hit: at the top dose activity change, negative = inhibition, usual class: inhibitors;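 note: plate controls were vehicle for no effect and reference inhibitor for full effect; nearly all actives have a fitted effect of over 55% in size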
Target sequence (P08659 whole entry, looked up): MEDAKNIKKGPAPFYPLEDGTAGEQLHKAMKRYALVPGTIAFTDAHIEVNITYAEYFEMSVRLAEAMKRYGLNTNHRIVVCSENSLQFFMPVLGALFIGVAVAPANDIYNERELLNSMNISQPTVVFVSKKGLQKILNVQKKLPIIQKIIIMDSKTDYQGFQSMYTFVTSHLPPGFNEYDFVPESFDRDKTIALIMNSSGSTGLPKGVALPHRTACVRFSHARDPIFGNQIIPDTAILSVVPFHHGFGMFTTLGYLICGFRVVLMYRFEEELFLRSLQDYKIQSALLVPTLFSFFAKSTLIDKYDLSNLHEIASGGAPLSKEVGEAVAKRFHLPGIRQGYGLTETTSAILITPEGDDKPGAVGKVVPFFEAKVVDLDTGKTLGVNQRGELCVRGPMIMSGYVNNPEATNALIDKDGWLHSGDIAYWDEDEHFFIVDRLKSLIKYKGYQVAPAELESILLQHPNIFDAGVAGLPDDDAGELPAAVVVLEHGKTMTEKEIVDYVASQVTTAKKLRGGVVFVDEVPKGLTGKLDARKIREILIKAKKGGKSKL
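Purified P. pyralis luciferase (10nM final) with 10uM D-luciferin and 10uM ATP (Km levels) in 50mM Tris acetate pH 7.5, 10mM Mg acetate, 0.01% Tween-20, 0.05% BSA; qHTS 6-point titration, ~60 µM downward; luminescence read.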
NPC1 promoter act = qHTS Assay for NPC1 Promoter Activators | Huh7 NPC1 promoter luciferase reporter, 24 h | Potency, µM (top dose mostly 9.22 µM), for inactives: at the top dose activation, actives largely listed as activators | actives 2.4% (n = 320,000); note: % of control where 0% means no effect; nearly all actives have a fitted effect of over 60% in size
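Compounds in DMSO were transferred onto Huh7 NPC1-luciferase reporter cells pre-incubated 2 h; after 24 h at 37 °C, Amplite reagent was dispensed and luminescence recorded 10 min later.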
SMN2 splice up = qHTS Assay for Enhancers of SMN2 Splice Variant Expression; HEK293 SMN2-luciferase splicing reporter, luminescence, 30-36 h; Potency, µM (series often up to 46.1 µM), inactives show at the top dose activity change, positive = activation, most hits filed as activators; actives 2.8% (n = 210,000); AID 1458, 2008; note: % of control where 0% means no effect; nearly all actives have a fitted effect of over 55% in size
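qHTS luciferase splicing reporter: luminescence rises when SMN2 exon 7 is included in transfected HEK293 cells. Compound exposure lasted 30-36 h at 37C, with 4.5 mM final sodium butyrate as control, followed by a ONE-Glo read.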
ELG1 genotox = qHTS screen for small molecules that induce genotoxicity in human embryonic kidney (HEK293T) cells expressing luciferase-tagged ELG1; HEK293T ELG1-luciferase reporter, luminescence, 16 h; Potency, µM (series often up to 46 µM), for the others: top-dose activity change, positive = activation, actives largely listed as activators; actives 1.3% (n = 330,000); AID 504466, 2011; note: % of control where 0% means no effect; nearly all actives have a fitted effect of over 60% in size
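Cells (2,000/well) expressing the ELG1-luciferase fusion are dosed by pin tool and kept 16 hr at 37 °C, 5% CO2. Signal comes from ONE-Glo luciferase reagent after 30 min at room temperature.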
* = called active by the depositor; ? = inconclusive; · = no result shown; [ ] = remark or other dose. Calls come from the whole dose curve; as a rule, active = well fitted curve in the direction sought with a large enough effect; inconclusive = small, poorly fitted or top-dose-only effect, or another doubt; inactive = no such curve, though single readings can be large; an effect the other way counts as inactive or inconclusive. Potency is the fitted concentration of half-maximal effect.

SMILES	Rab9 promoter act	KinaseGlo FLuc	FLuc modulator	NPC1 promoter act	SMN2 splice up	ELG1 genotox
Oc1ccccc1CNc1cccc2cccnc12	27.1%	-2.0%	16.9µM*	2.3%	·	?
Cc1ccc(C(=O)Nc2nc(-c3nnn(-c4cccc(Cl)c4C)c3C)ns2)cc1C	·	·	-8.3%	·	·	·
Cc1ccccc1NC(=O)c1ccccc1NC(=O)c1ccccc1Cl	·	·	?	·	-12.1%	·
CCCSc1nc(-c2ccc(OC)cc2)cc(-c2ccccc2OC)c1C#N	·	·	?	·	-9.4%	·
Cc1cc(/C=N/N2CCN(C)CC2)c(C)n1-c1ccc(Cl)cc1	-1.2%	·	0.0%	-1.1%	·	-3.8%
Nc1nc(N2CCN(c3ccccn3)CC2)nc2ccccc12	3.55µM*	·	10.7µM*	?	·	?
COc1ccc(/C=C2\Oc3cc(OCC(N)=O)ccc3C2=O)cc1OC	6.7%	·	12µM*	-5.3%	·	3.4%
COc1ccc(-n2nc(C(=O)NCC(=O)N3CCN(c4ccccc4OC)CC3)c3ccccc3c2=O)cc1OC	17.1%	·	3.79µM*	14.3%	·	-5.2%
COC(=O)Nc1ccc2c(c1)ncn2C1CCCCC1	0.4%	-8.6%	16.9µM*	15.9%	1.3%	11.8%
CCCCN(C)CC(O)Cn1cc(/C=C/C(=O)c2ccc(C)cc2)c2ccccc21 (stereo not given)	-7.0%	·	?	-3.9%	-71.0%	-7.9%
COc1ccc([C@@H](C)c2cc3c(cc2O)OCO3)cc1	·	-5.3%[7.66 µM]	·	·	-28.6%[9.22 µM]	·
CCOC(=O)C(C)Sc1ncc(-c2ccccc2)cn1 (stereo not given)	23.0%	-3.5%	21.3µM*	5.1%	3.4%	8.2%
O=C(Cc1cccc2ccccc12)Nc1cccnc1	-4.2%	-4.2%	3.7%	-2.9%	-16.4%	8.5%
Cc1ccc(OCCOc2cccc3ccc(C)nc23)c([N+](=O)[O-])c1	2.2%	0.4%	21.3µM*	5.9%	18.0%	-0.4%
O=C(NNc1nc2ccccc2s1)Nc1ccc(Cl)c(Cl)c1	-6.0%	·	?	2.3%	·	2.2%
O=C(Nc1nccs1)c1ccc2ccccc2c1	3.16µM*	·	3.01µM*	3.16µM*	·	13.8%
Cc1ccc(OCC(=O)NC(=S)Nc2ccccn2)c(Br)c1	2.82µM*	·	0.19µM*	1.58µM*	·	0.13µM*
COc1ccc(-c2nnc(N(C)C(=O)C3CCCO3)s2)cc1 (stereo not given)	2µM*	0.8%	13.5µM*	2.51µM*	11.2µM*	?
Cc1cc(C(=O)Nc2sc3c(c2C#N)CCC(C)C3)cs1 (stereo not given)	0.562µM*	4.9%	?	1.26µM*	3.98µM*	4.61µM*
CC1(C)CC(=O)C(N=Nc2ccc(OC(F)F)cc2)=C(O)C1	3.0%	-0.8%	16.9µM*	-0.6%	-15.5%	?
Cc1ccc(NC(=O)CSCn2nnc3c(=O)[nH]c(Cc4ccc(F)cc4)nc32)c(C)c1	·	·	-14.1%	·	-2.2%	·
CC1CN(C(=O)CNC(=O)Cc2cccc3ccccc23)CC(C)O1 (stereo not given)	-0.9%	·	·	-0.1%	·	0.6%
Cc1ccccc1NC(=O)c1cc(=O)c2ccccc2o1	14.7%	-1.8%	-15.2%	2.9%	-2.9%	1.7%
Cc1ccc(NC(=O)CSCC(=O)O)cc1	13.8%	-0.8%	2.3%	-4.7%	·	0.5%
c1ccc(-c2nnc3sc(-c4csc5c4CCCC5)nn23)cc1	16.5%	-4.6%	15.1µM*	13.9%	?	10.2%
